# Reference: the supplement of paper PMC11732987, “Enantioselective OTUD7B fragment discovery through chemoproteomics screening and high-throughput optimisation” (Communications Chemistry, 2025)
# Values without a mark were called inactive.
# Experiments:
# Assay in all cases: log2 ratio of Biotin-Ahx-Ub-VS probe labelling (fragment/DMSO); higher = less target engagement (more negative = stronger competition), active = hit call of the paper (q ≤ 0.05, log2 ratio ≤ -1)
# Conditions in all cases: compound concentration: 200 uM; treatment time: 3 h
# USP34 = USP34 (UniProt Q70CQ2)
# Procedure, shortened: (§1)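 Labelled DUBs from HEK293T lysate were NeutrAvidin-enriched, digested with LysC and trypsin, and run by diaPASEF LC-MS/MS. Before that, each 495 µg sample in Tris/CHAPS/IGEPAL buffer with protease inhibitors was treated in triplicate with fragment at 200 µM or vehicle for 3 h, then with Biotin-Ahx-Ub-VS at 0.5 µM final for 1 h. Values are average log2 ratios of fragment over vehicle by unpaired t-test, based on global-median-normalised Spectronaut label-free quantities from proteins with ≥2 unique peptides.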
# USP36 = biological target: T1, USP36 (UniProt Q9P275)
# T1 sequence (whole entry): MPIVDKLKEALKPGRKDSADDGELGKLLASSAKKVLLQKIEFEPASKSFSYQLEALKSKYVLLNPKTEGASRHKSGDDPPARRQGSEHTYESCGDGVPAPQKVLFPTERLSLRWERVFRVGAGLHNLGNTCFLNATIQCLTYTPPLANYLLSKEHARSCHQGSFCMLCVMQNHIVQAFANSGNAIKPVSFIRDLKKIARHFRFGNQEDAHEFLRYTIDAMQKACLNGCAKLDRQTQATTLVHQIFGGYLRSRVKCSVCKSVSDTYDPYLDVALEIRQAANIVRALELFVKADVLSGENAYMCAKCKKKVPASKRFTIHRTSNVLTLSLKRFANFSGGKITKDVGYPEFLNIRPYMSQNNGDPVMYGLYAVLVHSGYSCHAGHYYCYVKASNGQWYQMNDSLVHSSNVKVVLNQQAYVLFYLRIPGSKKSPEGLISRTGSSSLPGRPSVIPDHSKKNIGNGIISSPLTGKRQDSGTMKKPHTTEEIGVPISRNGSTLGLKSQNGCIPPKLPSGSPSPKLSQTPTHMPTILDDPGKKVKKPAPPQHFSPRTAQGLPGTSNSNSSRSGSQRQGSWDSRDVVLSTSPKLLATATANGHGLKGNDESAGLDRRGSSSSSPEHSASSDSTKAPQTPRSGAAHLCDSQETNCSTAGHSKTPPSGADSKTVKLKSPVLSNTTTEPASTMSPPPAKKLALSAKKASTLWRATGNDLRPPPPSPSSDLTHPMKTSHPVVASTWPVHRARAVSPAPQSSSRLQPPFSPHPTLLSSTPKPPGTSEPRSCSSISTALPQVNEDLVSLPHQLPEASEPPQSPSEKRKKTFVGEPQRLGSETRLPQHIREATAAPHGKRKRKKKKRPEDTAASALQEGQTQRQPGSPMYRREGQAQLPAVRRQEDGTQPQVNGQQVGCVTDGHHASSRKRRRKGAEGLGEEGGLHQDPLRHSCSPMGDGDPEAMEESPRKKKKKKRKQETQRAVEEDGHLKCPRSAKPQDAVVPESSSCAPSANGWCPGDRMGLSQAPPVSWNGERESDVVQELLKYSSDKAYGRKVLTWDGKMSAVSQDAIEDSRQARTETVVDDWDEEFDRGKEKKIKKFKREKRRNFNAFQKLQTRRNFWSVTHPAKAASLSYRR
# Procedure, shortened: as §1
# USP38 = biological target: T2, USP38 (UniProt Q8NB14)
# T2 sequence (whole entry): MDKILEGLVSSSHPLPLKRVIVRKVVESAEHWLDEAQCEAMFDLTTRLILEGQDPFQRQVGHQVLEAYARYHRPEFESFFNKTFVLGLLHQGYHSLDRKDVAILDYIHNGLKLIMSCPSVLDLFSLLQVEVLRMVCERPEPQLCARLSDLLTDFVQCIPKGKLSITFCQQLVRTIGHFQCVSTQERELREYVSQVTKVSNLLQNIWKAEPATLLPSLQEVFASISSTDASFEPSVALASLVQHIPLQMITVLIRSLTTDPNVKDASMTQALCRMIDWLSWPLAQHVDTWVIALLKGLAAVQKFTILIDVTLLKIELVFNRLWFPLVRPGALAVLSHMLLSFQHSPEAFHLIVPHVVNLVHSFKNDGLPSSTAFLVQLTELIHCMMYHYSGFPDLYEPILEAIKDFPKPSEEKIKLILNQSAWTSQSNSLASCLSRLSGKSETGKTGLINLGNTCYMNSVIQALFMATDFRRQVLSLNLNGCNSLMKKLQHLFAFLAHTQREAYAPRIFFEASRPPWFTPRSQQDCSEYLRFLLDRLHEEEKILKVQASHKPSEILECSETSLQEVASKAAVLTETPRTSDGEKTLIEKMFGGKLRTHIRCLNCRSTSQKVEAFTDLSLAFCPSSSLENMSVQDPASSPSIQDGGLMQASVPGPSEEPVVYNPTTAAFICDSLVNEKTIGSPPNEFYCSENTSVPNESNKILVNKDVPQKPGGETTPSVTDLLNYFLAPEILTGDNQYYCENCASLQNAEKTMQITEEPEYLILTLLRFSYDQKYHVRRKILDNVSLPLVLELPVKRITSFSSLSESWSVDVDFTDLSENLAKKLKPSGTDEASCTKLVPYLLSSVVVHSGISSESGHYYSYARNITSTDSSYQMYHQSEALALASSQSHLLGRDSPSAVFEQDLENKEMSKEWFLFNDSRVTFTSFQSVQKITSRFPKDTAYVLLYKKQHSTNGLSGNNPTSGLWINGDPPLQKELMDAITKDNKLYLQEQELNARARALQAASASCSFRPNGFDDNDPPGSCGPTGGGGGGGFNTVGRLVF
# Procedure, shortened: as §1
# USP39 = biological target: T3, USP39 (UniProt Q53GS9)
# T3 sequence (whole entry): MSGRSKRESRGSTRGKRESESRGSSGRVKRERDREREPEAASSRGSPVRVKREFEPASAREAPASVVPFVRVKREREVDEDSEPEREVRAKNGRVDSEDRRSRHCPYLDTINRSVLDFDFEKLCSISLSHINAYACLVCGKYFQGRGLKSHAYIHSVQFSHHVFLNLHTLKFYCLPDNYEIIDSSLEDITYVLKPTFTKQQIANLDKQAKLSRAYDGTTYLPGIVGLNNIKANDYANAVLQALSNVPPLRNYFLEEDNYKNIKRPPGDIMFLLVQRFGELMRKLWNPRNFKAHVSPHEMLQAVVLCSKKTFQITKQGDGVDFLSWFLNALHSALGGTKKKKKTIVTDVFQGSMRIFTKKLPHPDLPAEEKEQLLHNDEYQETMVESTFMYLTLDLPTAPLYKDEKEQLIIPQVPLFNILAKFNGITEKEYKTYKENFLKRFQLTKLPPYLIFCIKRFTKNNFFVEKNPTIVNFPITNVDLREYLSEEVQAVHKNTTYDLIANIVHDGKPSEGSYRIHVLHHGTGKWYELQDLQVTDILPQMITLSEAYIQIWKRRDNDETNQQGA
# Procedure, shortened: as §1
# USP4 = biological target: T4, USP4 (UniProt Q13107)
# T4 sequence (whole entry): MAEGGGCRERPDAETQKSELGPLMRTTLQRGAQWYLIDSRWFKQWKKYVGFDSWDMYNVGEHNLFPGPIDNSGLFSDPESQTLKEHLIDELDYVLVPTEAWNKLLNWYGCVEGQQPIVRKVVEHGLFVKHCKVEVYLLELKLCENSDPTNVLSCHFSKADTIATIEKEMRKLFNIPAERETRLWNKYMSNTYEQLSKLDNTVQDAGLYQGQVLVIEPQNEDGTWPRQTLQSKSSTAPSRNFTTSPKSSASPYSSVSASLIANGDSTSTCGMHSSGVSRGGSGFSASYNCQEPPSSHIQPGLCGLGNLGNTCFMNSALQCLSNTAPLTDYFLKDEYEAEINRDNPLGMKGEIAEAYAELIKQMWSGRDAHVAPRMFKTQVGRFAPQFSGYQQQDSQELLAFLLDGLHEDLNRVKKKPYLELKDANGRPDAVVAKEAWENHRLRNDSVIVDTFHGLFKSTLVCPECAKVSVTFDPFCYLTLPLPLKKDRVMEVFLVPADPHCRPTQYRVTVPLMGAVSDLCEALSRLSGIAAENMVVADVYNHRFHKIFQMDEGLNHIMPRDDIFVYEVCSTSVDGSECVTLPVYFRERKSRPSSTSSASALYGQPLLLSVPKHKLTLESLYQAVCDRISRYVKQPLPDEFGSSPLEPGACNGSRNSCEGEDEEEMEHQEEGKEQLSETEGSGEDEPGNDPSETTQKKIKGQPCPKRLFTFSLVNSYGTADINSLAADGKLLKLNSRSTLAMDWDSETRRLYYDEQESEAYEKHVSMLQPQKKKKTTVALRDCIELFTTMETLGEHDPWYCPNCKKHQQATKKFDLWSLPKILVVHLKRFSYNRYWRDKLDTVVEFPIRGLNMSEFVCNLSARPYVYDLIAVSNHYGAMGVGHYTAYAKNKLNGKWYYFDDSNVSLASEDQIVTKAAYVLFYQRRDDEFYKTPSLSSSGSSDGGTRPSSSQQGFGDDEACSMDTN
# Procedure, shortened: as §1
# USP34, sequence (Q70CQ2 whole entry, the tested form may be a part): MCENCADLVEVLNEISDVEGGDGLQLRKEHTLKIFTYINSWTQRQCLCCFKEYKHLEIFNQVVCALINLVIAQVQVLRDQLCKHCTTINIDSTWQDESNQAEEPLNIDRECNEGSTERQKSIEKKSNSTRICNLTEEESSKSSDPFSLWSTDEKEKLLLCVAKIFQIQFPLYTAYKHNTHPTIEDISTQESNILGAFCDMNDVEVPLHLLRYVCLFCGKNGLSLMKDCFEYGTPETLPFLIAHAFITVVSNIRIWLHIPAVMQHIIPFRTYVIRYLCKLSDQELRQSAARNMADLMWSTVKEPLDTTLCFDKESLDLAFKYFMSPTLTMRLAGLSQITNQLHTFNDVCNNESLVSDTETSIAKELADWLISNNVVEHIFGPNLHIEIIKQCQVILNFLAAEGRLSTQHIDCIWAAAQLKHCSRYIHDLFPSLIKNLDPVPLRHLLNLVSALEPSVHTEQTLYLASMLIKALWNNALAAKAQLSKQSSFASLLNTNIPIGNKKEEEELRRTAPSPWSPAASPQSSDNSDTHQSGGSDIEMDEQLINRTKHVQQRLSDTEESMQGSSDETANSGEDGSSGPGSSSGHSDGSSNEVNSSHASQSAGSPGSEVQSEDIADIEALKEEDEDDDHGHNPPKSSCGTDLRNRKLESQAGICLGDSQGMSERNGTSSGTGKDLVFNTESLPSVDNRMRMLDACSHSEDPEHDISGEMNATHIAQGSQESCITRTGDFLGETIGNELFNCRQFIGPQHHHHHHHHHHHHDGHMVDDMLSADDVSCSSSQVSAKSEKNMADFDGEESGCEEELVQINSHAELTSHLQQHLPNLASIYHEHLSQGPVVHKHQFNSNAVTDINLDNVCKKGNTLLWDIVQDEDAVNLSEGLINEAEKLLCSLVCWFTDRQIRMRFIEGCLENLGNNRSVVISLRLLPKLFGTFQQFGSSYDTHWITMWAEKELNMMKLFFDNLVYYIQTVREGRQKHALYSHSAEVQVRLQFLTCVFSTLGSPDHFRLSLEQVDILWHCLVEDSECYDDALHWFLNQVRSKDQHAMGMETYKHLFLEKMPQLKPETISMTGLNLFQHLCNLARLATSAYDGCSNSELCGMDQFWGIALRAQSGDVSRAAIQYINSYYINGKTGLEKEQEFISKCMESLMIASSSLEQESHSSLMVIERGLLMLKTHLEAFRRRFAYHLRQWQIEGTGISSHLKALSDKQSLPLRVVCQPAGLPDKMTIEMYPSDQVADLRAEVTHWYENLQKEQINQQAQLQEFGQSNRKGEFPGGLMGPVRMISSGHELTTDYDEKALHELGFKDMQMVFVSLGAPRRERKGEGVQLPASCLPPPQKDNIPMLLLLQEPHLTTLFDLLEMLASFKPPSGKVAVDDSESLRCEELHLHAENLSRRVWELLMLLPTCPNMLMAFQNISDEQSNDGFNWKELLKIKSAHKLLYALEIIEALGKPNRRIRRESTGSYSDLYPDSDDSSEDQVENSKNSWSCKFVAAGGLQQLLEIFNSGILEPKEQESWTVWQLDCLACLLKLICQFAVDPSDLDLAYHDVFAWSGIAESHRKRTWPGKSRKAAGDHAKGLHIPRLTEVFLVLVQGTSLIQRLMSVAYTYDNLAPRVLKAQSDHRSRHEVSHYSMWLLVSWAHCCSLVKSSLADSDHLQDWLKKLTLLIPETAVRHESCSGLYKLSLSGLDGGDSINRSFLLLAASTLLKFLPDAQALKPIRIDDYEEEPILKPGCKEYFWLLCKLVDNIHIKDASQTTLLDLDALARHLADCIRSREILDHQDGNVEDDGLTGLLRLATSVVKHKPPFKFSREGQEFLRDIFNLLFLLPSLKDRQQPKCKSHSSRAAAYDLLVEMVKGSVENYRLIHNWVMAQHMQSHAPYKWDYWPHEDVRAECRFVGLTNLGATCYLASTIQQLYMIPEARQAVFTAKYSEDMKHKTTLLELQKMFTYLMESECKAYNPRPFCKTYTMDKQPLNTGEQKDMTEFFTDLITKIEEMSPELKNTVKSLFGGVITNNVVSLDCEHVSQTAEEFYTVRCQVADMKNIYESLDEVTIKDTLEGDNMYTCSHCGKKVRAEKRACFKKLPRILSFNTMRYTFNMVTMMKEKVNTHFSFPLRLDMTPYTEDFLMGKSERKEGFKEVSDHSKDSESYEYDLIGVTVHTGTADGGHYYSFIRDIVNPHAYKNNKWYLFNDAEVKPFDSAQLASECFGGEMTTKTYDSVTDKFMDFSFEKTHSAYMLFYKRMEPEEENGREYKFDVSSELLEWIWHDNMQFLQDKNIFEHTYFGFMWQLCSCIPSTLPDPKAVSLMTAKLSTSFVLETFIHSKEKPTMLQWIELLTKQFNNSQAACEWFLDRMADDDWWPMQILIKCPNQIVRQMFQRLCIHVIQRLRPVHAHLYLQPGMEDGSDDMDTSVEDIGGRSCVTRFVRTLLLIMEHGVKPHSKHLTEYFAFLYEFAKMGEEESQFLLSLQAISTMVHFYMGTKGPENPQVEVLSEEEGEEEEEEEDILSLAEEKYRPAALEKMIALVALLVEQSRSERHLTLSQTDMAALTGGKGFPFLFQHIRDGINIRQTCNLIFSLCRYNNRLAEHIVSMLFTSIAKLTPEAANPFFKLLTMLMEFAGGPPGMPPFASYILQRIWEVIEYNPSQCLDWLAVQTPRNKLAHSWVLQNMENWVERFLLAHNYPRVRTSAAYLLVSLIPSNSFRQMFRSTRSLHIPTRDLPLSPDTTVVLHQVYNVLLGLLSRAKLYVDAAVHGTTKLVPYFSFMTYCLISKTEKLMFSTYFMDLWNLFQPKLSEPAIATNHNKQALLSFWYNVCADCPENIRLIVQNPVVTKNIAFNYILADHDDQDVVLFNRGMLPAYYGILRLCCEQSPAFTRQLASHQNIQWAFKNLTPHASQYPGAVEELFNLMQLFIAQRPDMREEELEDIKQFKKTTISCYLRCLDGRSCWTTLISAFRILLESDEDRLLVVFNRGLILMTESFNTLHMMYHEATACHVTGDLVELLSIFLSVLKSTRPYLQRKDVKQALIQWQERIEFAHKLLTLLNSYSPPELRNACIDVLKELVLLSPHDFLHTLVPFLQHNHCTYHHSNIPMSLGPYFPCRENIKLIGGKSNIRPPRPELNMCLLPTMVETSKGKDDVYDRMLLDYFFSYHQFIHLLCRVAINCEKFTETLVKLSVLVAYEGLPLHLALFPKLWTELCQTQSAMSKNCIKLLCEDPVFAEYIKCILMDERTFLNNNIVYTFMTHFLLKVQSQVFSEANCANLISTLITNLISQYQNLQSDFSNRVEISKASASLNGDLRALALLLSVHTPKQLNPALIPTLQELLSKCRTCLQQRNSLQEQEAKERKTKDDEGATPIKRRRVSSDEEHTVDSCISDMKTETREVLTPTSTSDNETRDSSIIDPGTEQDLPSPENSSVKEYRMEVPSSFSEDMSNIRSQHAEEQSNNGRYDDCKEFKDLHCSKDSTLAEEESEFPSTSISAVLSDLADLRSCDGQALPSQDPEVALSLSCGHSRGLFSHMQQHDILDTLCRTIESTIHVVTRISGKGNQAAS
smiles,measurement,setting,value
O=C(CCl)N1CCN(C(=O)N2CCCCC2)CC1,log2 ratio of Biotin-Ahx-Ub-VS probe labelling,USP34,-0.512
same,log2 ratio of Biotin-Ahx-Ub-VS probe labelling,USP36,-0.269
same,log2 ratio of Biotin-Ahx-Ub-VS probe labelling,USP38,-1.04 (active)
same,log2 ratio of Biotin-Ahx-Ub-VS probe labelling,USP39,-0.223
same,log2 ratio of Biotin-Ahx-Ub-VS probe labelling,USP4,-1.05 (active)
